Compounds with a hit are over-represented: about 8.1% of the library has one in this group of screens.
NOMO-1 viab: STK33 inhibitor candidate reducing NOMO-1 cell viability. NOMO-1 AML viability, CellTiter-Glo luminescence, 72 h. inhibition, % (concentration not given with the values). hit rate 7.5% among 37,000; in the data active means inhibition above about 80%
Shh pathway inh: blocks Sonic Hedgehog signaling. AID 2313. inhibition, % (concentration not given with the values). hit rate 2.1% among 22,000. Shh-LIGHT2 Gli-luciferase reporter, 30 h;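 active means mean inhibition across valid replicates above about 65%, limit read from the data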;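 further: pathway switched on by Shh-conditioned medium diluted 1 in 25 in low serum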
PD-1 reverse act: activators reversing PD-1 mediated T-cell inhibition; primary human CD4 T cells, PD-L1 beads, CellTiter-Glo 96 h; activation, % (no concentration beside the values); 29,000 tested, under 10 active; call rule not given here;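 further: 0% = median vehicle wells and 100% = positive control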
MITF inh: blocks MITF activity | hit rate 0.28% among 37,000 | inhibition, % (test concentration not listed) | TRPM1 promoter luciferase, luminescence, 24 h; in the data active means inhibition above about 85%;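 further: human melanocyte line stably carrying TRPM1 promoter luciferase reporter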
An asterisk follows results filed as active; u = inconclusive; x = not tested or not shown.

SMILES | NOMO-1 viab | Shh pathway inh | PD-1 reverse act | MITF inh
COc1ccccc1N1CCN(CCCCNC(=O)c2ccc(-c3ccc(C(C)=O)cc3)cc2)CC1 | 34 | 92* | x | 4
Cc1cc(Br)c(NC(=O)CSc2nc3ccccc3[nH]2)cc1C | 28 | x | -5 | 18
C[C@@H]1CN([C@H](C)CO)C(=O)Cc2cc(NC(=O)Nc3ccc(F)cc3)ccc2O[C@H]1CN(C)CC1CCCCC1 | u | -58 | x | 12
OC(c1ccccc1)c1oc2ccccc2c1-c1cnn(-c2ccccc2)c1 (centres undefined) | 112* | 98* | -13 | 70
C[C@@H]1CN([C@H](C)CO)C(=O)c2cccc(NC(=O)Nc3ccc4c(c3)OCO4)c2O[C@H]1CN(C)Cc1ccccc1 | 97* | 15 | -3 | 18
COC(=O)C1c2c(oc3cc(CO)cc(O)c3c2=O)C=CC1O (centres undefined) | 107* | 30 | -13 | -19
COC(=O)C1=C(C)N(C)C(=O)NC1c1ccc(OC)c(Br)c1 (centres undefined) | 2 | 31 | 3 | 1
COc1ccccc1C(=O)NCCCn1cc(Br)c(C)n1 | -6 | x | 1 | -5
CCOc1ccc(C)cc1S(=O)(=O)NCc1ccco1 | 7 | x | x | -17
C[C@H](CO)N1C[C@H](C)[C@@H](CN(C)Cc2ccccc2)Oc2c(NC(=O)NC3CCCCC3)cccc2C1=O | 84* | 0 | -3 | 12
Cc1ccnc(SCC(=O)Nc2cccc(C(F)(F)F)c2)n1 | 3 | x | -1 | -1
S=C(NCCc1cnc[nH]1)Nc1ccc(Oc2ccccc2)cc1 | 18 | x | x | -4
Cc1cc(NC(=O)c2ccc(N)cc2)c(N)cc1N | 30 | u | 5 | -33
O=C(O)c1ccc(NS(=O)(=O)c2cc3c4c(cccc4c2)C(=O)NC3=O)cc1 | 140* | 23 | 0 | 24
CCN1C(=O)/C(=C2\SC(=S)N(c3cccc(Cl)c3)C2=O)c2ccccc21 | u | 14 | -1 | 6
C[C@@H]1CN([C@@H](C)CO)C(=O)Cc2cc(NC(=O)Cc3cn(C)c4ccccc34)ccc2O[C@@H]1CN(C)Cc1ccc(-c2ccccc2)cc1 | 40 | 14 | -3 | 22
C=C1CC[C@@H](C)[C@](C)(CCc2ccoc2)C/C=C\C=C/1C(=O)O | 10 | 5 | -1 | -16
Cc1nn(Cc2cccc(Oc3ccccc3)c2)c(C)c1NC(=O)c1nc2ncccn2n1 | 5 | x | 2 | 4
CCN1/C(=C/C2=CC(=O)CC(C)(C)C2)Sc2ccccc21 | 113* | 82* | -1 | 49
C[C@@H]1CN([C@@H](C)CO)C(=O)Cc2cc(NS(=O)(=O)c3ccc(Cl)cc3)ccc2O[C@@H]1CN(C)CC1CCCCC1 | 102* | -3 | -6 | -9
O=C(c1ccc(Br)cc1)c1cc2c(cc1Br)OCCCO2 | 20 | -3 | 0 | -8
O=C1C=CC(=O)N1c1ccccc1 | 114* | x | -7 | 64
O=C(Nc1ccccc1C(=O)O)c1cccc(S(=O)(=O)Nc2cccc(C(F)(F)F)c2)c1 | 21 | x | 0 | 6
COc1cc(-c2oc3cc(O)c(OC)c(O)c3c(=O)c2OC)ccc1O | 120* | -56 | -1 | -38
C[C@H]1CN([C@@H](C)CO)C(=O)Cc2cc(NC(=O)CCCN(C)C)ccc2O[C@@H]1CN(C)Cc1ccc(Oc2ccccc2)cc1 | 25 | 47 | x | -5
SMILES | NOMO-1 viab | Shh pathway inh | PD-1 reverse act | MITF inh
C[C@H]1CN([C@@H](C)CO)C(=O)c2cc(NC(=O)C3CCCCC3)ccc2O[C@H]1CN(C)Cc1ccc(Oc2ccccc2)cc1 | 42 | 1 | -4 | 22
C[C@@H]1CN([C@H](C)CO)C(=O)c2cccc(NC(=O)c3ccc(-c4nccs4)cc3)c2O[C@@H]1CN(C)Cc1ccc(C(=O)Nc2ccccc2N)cc1 | 142* | x | -4 | 58
COc1ccc(NC(=O)Nc2cccc3c2O[C@H](CN(C)C(=O)Nc2ccc(C(F)(F)F)cc2)[C@H](C)CN([C@H](C)CO)C3=O)cc1 | 7 | -8 | -1 | 0
C[C@H](CO)N1C[C@H](C)[C@@H](CN(C)Cc2ccc(Oc3ccccc3)cc2)Oc2c(NC(=O)Nc3ccc(F)cc3)cccc2C1=O | 99* | u | -1 | 18
CO[C@@]12[C@@H]3NC3CN1C1=C(C(=O)C(N)=C(C)C1=O)[C@@H]2COC(N)=O (some centres undefined) | 106* | 67* | x | 33
O=C(COc1ccccc1Cl)Nc1ccccc1[N+](=O)[O-] | -4 | x | x | -44
c1ccc(-c2nsc(N3CCOCC3)n2)cc1 | -1 | -186 | 1 | 20
C[C@@H]1CN([C@@H](C)CO)C(=O)Cc2cc(NS(=O)(=O)c3cccs3)ccc2O[C@@H]1CN(C)Cc1ccc(C(=O)Nc2ccccc2N)cc1 | 90* | x | 0 | 17
COc1cc2c(cc1NC(=O)COc1ccc(Br)cc1Cl)oc1ccccc12 | 128* | x | 0 | -4
O=C(CCN1C(=O)c2ccccc2C1=O)Oc1c(-c2ccccc2)oc2ccccc2c1=O | 44 | x | -3 | -54
C[C@H]1CN([C@@H](C)CO)C(=O)Cc2cc(NC(=O)Nc3ccc(F)cc3)ccc2O[C@H]1CN(C)Cc1ccc(-c2ccccc2)cc1 | 110* | 1 | 0 | -10
C[C@H](CO)N1C[C@H](C)[C@H](CN(C)Cc2ccc(C(F)(F)F)cc2)Oc2ccc(NC(=O)Nc3ccc4c(c3)OCO4)cc2CC1=O | 104* | -26 | x | 35
COC(=O)c1cc(NC(=O)COc2c(C)cc(C)cc2Cl)cc(C(=O)OC)c1 | -5 | x | -2 | 6
C[C@@H]1CN([C@H](C)CO)C(=O)c2cccc(NC(=O)CCCCCC(=O)Nc3ccccc3N)c2O[C@@H]1CN(C)Cc1ccc(Cl)c(Cl)c1 | 134* | x | 0 | 31
COc1ccc([N+](=O)[O-])cc1NC(=O)CN(c1ccc(C)cc1)S(C)(=O)=O | 1 | x | 0 | -15
C[C@@H]1CN([C@H](C)CO)C(=O)c2cccc(NC(=O)NC3CCCCC3)c2O[C@H]1CN(C)CC1CCCCC1 | 104* | 25 | -5 | 30
C=C1C(=O)O[C@@H]2C[C@H](C)[C@@H]3CC(=O)C(C)=C3C[C@H]12 | 121* | 5 | -15 | 38
O=C(CSc1nc2ccccc2s1)Nc1ccccc1N1CCOCC1 | 9 | x | -3 | 36
CS(=O)(=O)N(CC(=O)Nc1cccc(Cl)c1Cl)Cc1ccccc1 | 27 | x | -1 | -13
COc1cc(S(=O)(=O)Nc2ccncc2)c(OC)cc1Cl | 8 | x | x | -11
COc1ccc(CN(C)C[C@@H]2Oc3ccc(NC(=O)Nc4ccc(C(F)(F)F)cc4)cc3C(=O)N([C@H](C)CO)C[C@@H]2C)cc1 | 114* | 10 | -3 | 7
